Assay results: PubChem BioAssay AID2551 (National Center for Advancing Translational Sciences (NCATS), 2010)
Screen size: about 310,000 compounds; about 17,000 (5.5%) were called active. Roughly 11% stayed inconclusive and do not appear here. This is one part of a sample in which actives are shown more often than they occur. Unmarked numbers belong to inactive results. Calls come from the whole dose curve; as a rule, active = well fitted inhibition curve with a large enough effect; inconclusive = small, poorly fitted or top-dose-only effect, or effect the other way; inactive = no such curve, though single readings can be large or run the other way.

Each compound was assayed against Nuclear receptor ROR-gamma (Mus musculus) (UniProt P51450) (assay: qHTS for inhibitors of ROR gamma transcriptional activity). Conditions: Drosophila S2 Gal4-RORgamma UAS-luciferase reporter, 20 h; series mostly up to 53.6 µM; activity change, negative = inhibition: at the top concentration.
How it was run: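 Using a luciferase readout, inhibitors were identified by reduced reporter activity in Drosophila cells coexpressing a copper-inducible Gal4–ROR gamma fusion and UAS-driven Photinus luciferase, incubated 20 hr after 700 uM copper sulfate.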
% is set by controls: 0 for no effect and ±100 for the full control effect; potency is the fitted concentration of half-maximal effect.
Note: nearly all actives have a fitted effect of over 60% in size.

Nuclear receptor ROR-gamma (Mus musculus), sequence (P51450 whole entry, looked up, the tested form may be a part): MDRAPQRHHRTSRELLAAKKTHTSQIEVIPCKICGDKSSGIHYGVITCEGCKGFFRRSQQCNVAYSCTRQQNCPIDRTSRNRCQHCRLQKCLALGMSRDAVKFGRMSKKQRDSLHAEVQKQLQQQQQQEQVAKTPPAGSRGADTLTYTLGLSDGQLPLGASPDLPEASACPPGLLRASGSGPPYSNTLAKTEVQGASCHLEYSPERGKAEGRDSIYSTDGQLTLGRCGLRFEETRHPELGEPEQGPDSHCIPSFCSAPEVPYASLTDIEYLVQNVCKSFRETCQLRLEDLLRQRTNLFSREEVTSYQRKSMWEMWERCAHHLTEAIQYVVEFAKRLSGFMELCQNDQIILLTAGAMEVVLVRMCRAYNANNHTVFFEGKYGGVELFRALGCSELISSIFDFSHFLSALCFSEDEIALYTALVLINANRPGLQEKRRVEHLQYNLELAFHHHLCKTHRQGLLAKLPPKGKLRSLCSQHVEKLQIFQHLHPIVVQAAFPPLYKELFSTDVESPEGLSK

SMILES	Potency	activity change, negative = inhibition
Cc1ccc(Oc2nc(-c3ccccn3)nc3ccccc23)cc1	0.251 µM (active)	–
Cc1ccnc(N2C(=O)c3ccc([N+](=O)[O-])cc3C2=O)c1	–	-16.3%
Cc1[nH]c2ccccc2c1C(=O)CN1CC(C)CC(C)C1 (stereo unspecified)	–	-3.29%
CCCCCC(=O)NC(=S)NNC(=O)c1ccc([N+](=O)[O-])cc1	14.1 µM (active)	–
COc1ccc(COC(=O)N/N=C(\C)CC(=O)Nc2ccc(Cl)cc2)cc1	–	5.64% [at 10 µM]
CC1(C(=O)N/N=C/c2cc3c(cc2Br)OCO3)CC1(Br)Br (stereo unspecified)	–	20%
S=c1[nH]nc(COc2ccccc2)n1-c1ccccc1	3.98 µM (active)	–
Cc1ccc(Cl)cc1NC(=S)N(CCN(C)C)Cc1cccs1	11.2 µM (active)	–
Cc1ccc2c(C)c(C(=O)N(C)Cc3ccncn3)oc2c1C	–	-42.7%
COC(=O)[C@@H]1CC(O)CN1C(=O)C12CC3CC(CC(C3)C1)C2 (stereo partly specified)	–	-2.86%
Cc1ccc(S(=O)(=O)NNC(=O)/C=C/c2cccc(F)c2)cc1	–	-0.345%
Cc1cc(C)nc(Nc2n[nH]c(-c3ccccc3N)n2)n1	10 µM (active)	–
CCCc1nn(C)c2c(=O)[nH]c(-c3cc(S(N)(=O)=O)ccc3OCC)nc12	–	6.93%
Cc1ccc(CN(Cc2cccnc2)C(=S)Nc2cc(Cl)ccc2C)cc1	3.16 µM (active)	–
CC(C)c1ccc(/C=C/C(=O)NNC(=O)c2cccnc2)cc1	–	-4.07%
CCOc1ccc(NC(=O)CC(Cc2ccc(Cl)cc2)C(=O)O)cc1 (stereo unspecified)	–	3.83%
Cc1ccc(Nc2nnc(SCc3ccccc3)s2)cc1	–	10.7%
COCCOC(=O)C1=C(C)NC(=O)NC1c1cc2c(cc1Br)OCO2 (stereo unspecified)	–	-4.24%
CCOc1cc(-c2noc(CCCC(=O)NC3CCCCC3)n2)ccc1OC	–	16.1%

SMILES	Potency	activity change, negative = inhibition
COc1ccc(CNC(=O)C2CCN(C(=O)c3ccccc3)CC2)cc1	–	2.56%
O=C(OCc1ccc(Br)cc1)c1cccc(-c2nnc(-c3ccccc3)o2)c1	–	-1.79%
C=CCOc1c(CNn2cn[nH]c2=S)cccc1OC	11.2 µM (active)	–
FC(F)(F)c1cccc(N/N=C/c2ccccc2)c1	–	31.7%
COC(=O)[C@@H](Cc1ccccc1)NC(=O)NCCc1ccccc1	–	12.9%
COc1ccc(-c2csc3nc(-c4ccccc4F)oc(=O)c23)cc1OC	11.2 µM (active)	–
O=C(NN=C1CCC(=NNC(=O)c2cccnc2)CC1)c1cccnc1	–	-37.9%
CC(C)C(C)NC(=O)COc1nc2ccccc2nc1N(C)C1CCCCC1 (stereo unspecified)	–	27.3%
CCn1c(C(O)c2cc(OC)ccc2OC)nc2ccccc21 (stereo unspecified)	–	-4.76%
CCC(C)NCC(=O)Nc1ccc([N+](=O)[O-])cc1C(=O)Nc1ccccc1F (stereo unspecified)	–	-9.45%
N#CC1=C(SCc2ccccc2)NC(=O)C(C#N)C12CCCC2 (stereo unspecified)	–	26.7% [at 0.365 µM]
O=C(NNC(=S)NCc1ccccc1)c1ccc(OC(F)F)cc1	–	-25.4%
O=S(=O)(NC1CCCC1)c1ccc(-n2cnnn2)cc1	–	-26.9%
O=C(/C=C/c1ccc([N+](=O)[O-])o1)NNC(=O)c1ccc(F)cc1	2.82 µM (active)	–
CC(=O)Oc1ccc(N(C(C)=O)S(=O)(=O)c2ccc3ccccc3c2)cc1Br	–	40.7%
O=C(C1CCN(Cc2ccc(Cl)cc2)CC1)N1CCN(Cc2ccc3c(c2)OCO3)CC1	–	35.5%
CC(N=Cc1nc(-c2ccccc2)oc1O)c1ccccc1 (stereo unspecified)	–	20.3%
CN(C)c1cccc(C(=O)N2CCC(n3nccc3NC(=O)C3CCOC3)CC2)c1 (stereo unspecified)	–	-3.44%
COCC(=O)N1CCc2ccc(NC(=O)c3ccccc3Cl)cc2C1	–	8.09% [at 1.91 µM]

SMILES	Potency	activity change, negative = inhibition
C/C(=N/NC(=S)Nc1ccccc1)c1ccc2c(c1)OCO2	1.26 µM (active)	–
COC(=O)c1c(C)[nH]c(C(=O)/C=C/c2ccc(Cl)cc2)c1C	0.282 µM (active)	–
O=S(=O)(Oc1ccccc1C(=S)N1CCOCC1)c1ccc(Cl)cc1	–	-1.78%
CCc1ccc(CN(C)C(=O)C2CCC(=O)N(Cc3cccc(OC)c3)C2)nc1 (stereo unspecified)	–	-27.6%
Cc1ccc(S(=O)(=O)N2CCC(C)CC2)cc1C(=O)NCc1ccccn1	–	20.4%
COc1ccccc1NC(=S)NC(=O)C(C)C	5.01 µM (active)	–
O=Cc1c(NCCCN2CCCC2=O)c2ccccc2[nH]c1=O	–	-8.89%
COc1cc2cc(C(=O)N/N=C/c3cccc(OC)c3OC)[nH]c2cc1OC	–	21.4%
CCOC(=O)c1ccc(NC(=O)C2CC(=O)Nc3nc4ccccc4n32)cc1 (stereo unspecified)	–	0.863%
Cc1ccc(CN2CCC(n3nccc3NC(=O)CCCc3ccccc3)CC2)o1	–	-40.9%
COCCN(CCOC)S(=O)(=O)c1ccc(/C(O)=C(\C#N)c2nc3ccccc3[nH]2)cc1	12.6 µM (active)	–
O=C(COC(=O)c1ccc(N2CCCC2=O)cc1)c1ccc(OC(F)F)cc1	–	44.5%
NC(=O)c1cc(S(=O)(=O)N2CCCC2)ccc1OCc1ccc(F)cc1	–	13.3%
O=S(=O)(ON(c1ccccc1)S(=O)(=O)c1ccccc1)c1ccccc1	–	26.8%
CCC(=O)Nc1nnc(S(=O)(=O)N(CC(C)C)c2ccccc2)s1	–	-21.1%
COc1ccccc1N1CCN(C(=O)c2cc(=O)c3cc(C)ccc3o2)CC1	–	-23%
O=c1[nH]c(CCl)nc2cc(-c3ccc(Cl)cc3)sc12	7.08 µM (active)	–
Cc1ccc(Oc2ccc3c(c2)C(=O)N(c2cccc4cccnc24)C3=O)cc1	–	-9.24%
